Rows were chosen to be rich in hits. Some 2.1% of all compounds tested hit in one or more screens of this group.
PvdQ inh = P. aeruginosa PvdQ acylase inhibition. purified PvdQ acylase, fluorescence plate reader. AID 488965. inhibition, % at 10 µM. 0.063% of 340,000 active; in the data active means inhibition above about 30%, passing the limit was not always enough
rRNA inh HTS = inhibitors of bacterial rRNA selective over humanized ribosomes | E. coli WT GFP vs humanized-ribosome RFP mutants, fluorescence, 24 h; stronger effect = lower value; DMSO median 0, no signal -100 | 1.6% of 350,000 active | GFP signal change (wild-type ribosome), % (concentration not given with the values);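 active means significant combined selectivity score with lowered wild-type GFP, culture density cut under 30%, mutant RFP and density less affected; inactive means any of these conditions unmet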
ARNT TACC3 PPI = ARNT/TACC3 interaction disruption. Q9Y6A5. AlphaScreen His-ARNT PAS-B/GST-TACC3 binding, luminescence; TACC3 fragment carries E629A point mutation. 0.66% of 390,000 active. inhibition, % at 9.99 µM. AID 623870;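 active means mean inhibition of replicates at least 50% and at least half of replicates each reaching 50%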
F508del corr = CFTR F508del correction in bronchial cells; activity (quench increase), % at 7.58 µM; CFBE cells, YFP halide quenching; stimulated with forskolin plus potentiator P3; % fluorescence drop versus neutral controls; 0.36% of 350,000 active;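 active means mean added fluorescence quench of at least 8% versus neutral control, with both replicates also reaching 8%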;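 further: cells transiently co-express mutant CFTR-F508del with the halide-sensitive YFP; corrector assay measuring rescue of mutant channel to the surface after 24 h compound exposure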
ERAP1 HTS inh = ERAP1 (human) enzyme inhibition; Q9NZ08; recombinant ERAP1, Leu-AMC fluorescence, 60 min; inhibition, % at 10.7 µM; 0.15% of 340,000 active; AID 652197;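 active means mean replicate inhibition of at least 30%, or all replicates individually reaching that 30% level; inactive means mean below 30% and not every replicate reaching it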
Each line names hits and unclear results; the compound was inactive in the other large screens.

Cc1cccc(OCC(=O)N2CCN(c3nnc(-c4ccccc4)c4ccccc34)CC2)c1	rRNA inh HTS -43
Cc1ccc2nc(SCC(=O)Nc3ccc(F)cc3F)[nH]c2c1	none (no result: rRNA inh HTS, ARNT TACC3 PPI, F508del corr, ERAP1 HTS inh)
Cc1noc(C)c1S(=O)(=O)Nc1ccc2c(c1)CC(=O)N([C@@H](C)CO)C[C@H](C)[C@@H](CN(C)Cc1ccc(C(F)(F)F)cc1)O2	none (no result: PvdQ inh)
C[C@H](CO)N1C[C@H](C)[C@@H](CN(C)S(C)(=O)=O)Oc2ccc(NC(=O)CCN3CCOCC3)cc2CC1=O	none (no result: PvdQ inh)
C/C(=N\NC(=O)c1cc(C)nc2ccccc12)c1ccccn1	rRNA inh HTS -24.4 (no result: ARNT TACC3 PPI)
O=S(=O)(NCc1c(Cl)cccc1Oc1ccccc1)c1ccc(F)cc1	rRNA inh HTS -39
Cc1cc(C(=O)N/N=C/c2ccc(-c3cccc([N+](=O)[O-])c3)o2)n[nH]1	none
COc1ccc2oc(C)c(C(=O)c3ccc(C)cc3)c2c1	none
CCOc1ccccc1N1CCN(S(=O)(=O)c2cccs2)CC1	rRNA inh HTS -24
Cc1ccc(OCc2nc(C#N)c(N3CCCCC3)o2)cc1	rRNA inh HTS -32
CNC(=S)N(CCc1c(C)[nH]c2ccccc12)Cc1ccco1	rRNA inh HTS -20 (no result: ERAP1 HTS inh)
CC1(C(=O)NS(=O)(=O)c2cccc(F)c2)CCN1C(=O)C1(c2ccc(Cl)cc2)CCC1 (stereo not given)	rRNA inh HTS -16 (no result: PvdQ inh, ARNT TACC3 PPI)
CC1=C(C(=O)OC2CCCC2)C(c2coc3ccccc3c2=O)C2=C(CC(C)(C)CC2=O)N1 (stereo not given)	rRNA inh HTS -22
C[C@H](CO)N1C[C@H](C)[C@@H](CN(C)C(=O)NC2CCCC2)Oc2cc(C#Cc3ccc(F)cc3)ccc2S1(=O)=O	none (no result: PvdQ inh)
COc1ccc(OC)c(NC(=O)COc2ccc(S(=O)(=O)N3CCCC3)cc2)c1	none
Cc1ccc(S(=O)(=O)N2CCN(C(=O)CN(Cc3ccco3)Cc3cccs3)CC2)cc1	F508del corr 29
CC(C)C[C@H]1COc2cccc(N3CCC[C@@H]3CO)c2S(=O)(=O)N1	none (no result: PvdQ inh, ARNT TACC3 PPI, ERAP1 HTS inh)
COc1cccc(/C=C/C(=O)OCC(=O)c2ccc3c(c2)NC(=O)CO3)c1OC	rRNA inh HTS -20
C[C@@H]1CN([C@H](C)CO)S(=O)(=O)c2ccc(-c3ccncc3)cc2O[C@@H]1CN(C)C(=O)CC1CC1	none (no result: PvdQ inh)
COc1cccc(Sc2ccccc2/C=N/NC(N)=O)c1	F508del corr 8.8
O=C1COc2ccc(C(=O)COC(=O)COc3ccccc3[N+](=O)[O-])cc2N1	none
Cc1noc(C)c1S(=O)(=O)N(C)C[C@@H]1Oc2ccc(NS(=O)(=O)c3ccc(F)cc3)cc2CC(=O)N([C@@H](C)CO)C[C@H]1C	none (no result: PvdQ inh, ARNT TACC3 PPI)
Cc1ccc(/C=N/NC(=O)c2ccc3ccccc3c2)s1	F508del corr 11
CCN(C[C@@H]1[C@@H](c2ccccc2)[C@H](CO)N1S(C)(=O)=O)C(=O)C1CCC1	none (no result: PvdQ inh, ERAP1 HTS inh)
O=[N+]([O-])c1cc([N+](=O)[O-])c2cccnc2c1Oc1ccccc1O	none (no result: F508del corr)
O=S(=O)(c1ccc(OCc2ccc(Br)cc2)cc1)N1CCOCC1	F508del corr 19.4
CN(C(=O)CN1C(=O)NC2(CCc3ccccc32)C1=O)C1CCS(=O)(=O)C1 (stereo not given)	none
COc1cccc(/C=N/Nc2cc(N3CCOCC3)ncn2)c1O	ARNT TACC3 PPI 49
CCC(=O)N(C)C[C@@H]1Oc2cc(C#C[C@@H](C)O)ccc2S(=O)(=O)N([C@@H](C)CO)C[C@H]1C	none (no result: PvdQ inh)
CCCCCCCCCCCCCCCC[n+]1ccccc1	ERAP1 HTS inh 75
Cc1ccc(S(=O)(=O)Nc2ccc3c(c2)C(=O)N([C@@H](C)CO)C[C@@H](C)[C@@H](CN(C)C(=O)c2ccccc2)OCCCC[C@H](C)O3)cc1	none (no result: PvdQ inh)
O=C(Nc1cc(F)cc(F)c1)c1ccc(NCCCN2CCCCCC2)c([N+](=O)[O-])c1	none
O=C(/C=C/c1ccccc1O)c1ccccc1	rRNA inh HTS -19.4
COc1ccc2c3c(n(C)c2c1)[C@H](CO)NCC31CCN(Cc2ccccc2Cl)CC1	none (no result: PvdQ inh, ARNT TACC3 PPI, ERAP1 HTS inh)
CC(=O)c1cccc(NC(=O)c2ccc(S(=O)(=O)N3CC(C)OC(C)C3)cc2)c1 (stereo not given)	none
CCOC(=O)c1cccc(S(=O)(=O)N(CCO)Cc2cc3cc(OC)ccc3[nH]c2=O)c1	rRNA inh HTS -18

Bioassay records (PubChem BioAssay)
